Bioassay records: PubChem, National Center for Advancing Translational Sciences (NCATS)
An excerpt weighted towards active compounds, which were near 10% of everything screened.
GLS inhibitor: glutaminase GLS (human) inhibition; O94925; GLS enzymatic activity, qHTS titration; Potency, µM (series often up to 45.5 µM), usual class: inhibitors; actives 0.21% (n = 410,000)
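Read-out is an Amplex red fluorescence increase coupled through glutamate oxidase and HRP, measured before and after 30 min room-temperature incubation. hKGA is in 45 mM KH2PO4 (pH 8.2) with 0.02% Tween-20; glutamine added as 1mM solution.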
G9a inh: inhibitors of human histone lysine methyltransferase G9a. Q96KQ7. G9a H3K9 monomethylation, AlphaScreen, 2 h. Potency, µM (top dose mostly 102 µM), actives largely listed as inhibitors. actives 8.8% (n = 350,000). AID 504332; further: nearly all actives have a fitted effect of over 75% in size
Target sequence (Q96KQ7 913-1193 limits assumed): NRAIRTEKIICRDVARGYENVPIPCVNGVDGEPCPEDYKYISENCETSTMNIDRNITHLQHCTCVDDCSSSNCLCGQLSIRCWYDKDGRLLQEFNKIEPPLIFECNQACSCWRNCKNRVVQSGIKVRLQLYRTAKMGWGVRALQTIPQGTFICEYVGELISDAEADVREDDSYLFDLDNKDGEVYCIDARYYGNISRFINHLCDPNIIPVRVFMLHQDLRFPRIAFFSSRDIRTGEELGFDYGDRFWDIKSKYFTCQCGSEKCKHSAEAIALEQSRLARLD
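Chemiluminescent proximity detection of H3K9 monomethylation, read after 10 min bead incubation in the dark. Reaction: 20 nM G9a, 500 nM biotin-H3K9 peptide, 20 uM SAM cofactor, 2 h, room temperature, following 15 min enzyme-compound preincubation.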
BAZ2B inh: inhibitors of human BAZ2B bromodomain; Q9UIF8; AlphaScreen BAZ2B-H3K14Ac peptide displacement; Potency, µM (doses to about 114 µM), actives largely listed as inhibitors; actives 4.4% (n = 360,000); AID 504333; further: nearly all actives have a fitted effect of over 60% in size
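In this displacement format the biotinylated H3(5-23) peptide acetylated at Lys14 serves as ligand at 50 nM, with BAZ2B at 50 nM in PBS pH 7.4 containing 0.01% Tween-20. Donor and acceptor beads are 10 ug/mL final.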
HP1b chromo inh: inhibitors of HP1-beta chromodomain binding to methylated histone tails. P83916. AlphaScreen HP1-beta / biotin-H3K9me3 peptide binding. Potency, µM (series often up to 114 µM), hits mostly inhibitors. actives 0.56% (n = 390,000). AID 540317; further: nearly all actives have a fitted effect of over 70% in size
Target sequence (P83916 whole entry, looked up): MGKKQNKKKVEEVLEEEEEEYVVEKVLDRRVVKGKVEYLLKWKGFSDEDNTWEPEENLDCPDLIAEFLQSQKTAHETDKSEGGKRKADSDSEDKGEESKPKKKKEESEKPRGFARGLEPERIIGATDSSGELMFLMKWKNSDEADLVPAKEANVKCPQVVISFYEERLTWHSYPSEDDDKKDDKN
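HP1-beta protein (50 nM final) preincubated 30 min at room temperature with biotinylated H3(1-18)K9me3 peptide (50 nM) in PBS pH 7.4, 0.01% Tween-20, then compound added for 30 min. AlphaScreen streptavidin donor/nickel chelate acceptor beads (10 ug/mL final), 30 min dark, luminescence read.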
JMJD2A Tudor: inhibitors of human JMJD2A Tudor domain | O75164 | AlphaScreen JMJD2A-Tudor / H3K4me3 peptide binding | Potency, µM (doses to about 114 µM), usual class: inhibitors | actives 4.4% (n = 390,000) | AID 504339; further: nearly all actives have a fitted effect of over 50% in size
Of the large screens only hits and unclear results are named; the others gave an inactive call. The call rests on the fitted dose curve; in most records, active means well fitted curve in the direction sought with a large enough effect; inconclusive means small, poorly fitted or top-dose-only effect, or another doubt; inactive means no such curve, though single readings can be large; an effect the other way counts as inactive or inconclusive.

COc1ccc(N2C(=O)[C@@H]3[C@H](C2=O)[C@H]2c4ccccc4C=CN2[C@@H]3C(C)=O)cc1	G9a inh 8.9µM, BAZ2B inh inconclusive, JMJD2A Tudor inconclusive
O=C(O)c1ccc(/C=N/O)cc1	none (no result: G9a inh)
CC(=O)/C(=N/Nc1cccc(C)c1)N1CCOCC1	G9a inh 0.63µM, BAZ2B inh inconclusive, JMJD2A Tudor 89µM
Cc1ccc(Nc2n[nH]c(=S)s2)cc1	none (no result: G9a inh, BAZ2B inh, HP1b chromo inh, JMJD2A Tudor)
N=c1nc(SCCC(=O)O)ss1	G9a inh 11µM
COc1ccc(-n2c(-c3ccc(Br)cc3)c[n+]3c2SC(C)C3)cc1 (stereo not given)	G9a inh inconclusive
COc1ccc(NC(=S)N/C(=N/S(=O)(=O)c2ccc(C)cc2)c2ccccc2)cc1	G9a inh inconclusive
COC(=O)c1cc(Cl)ccc1NC(=O)Cn1c(C)cc(C)c(C#N)c1=O	none
Cc1ccc2c(=O)cc(C(=O)Nc3ccc(S(=O)(=O)N4CCCCCC4)cc3)oc2c1C	none
O=C(Nc1cc2c(oc1=O)CCCC2=O)c1ccc(Cl)cc1	GLS inhibitor inconclusive, BAZ2B inh 40µM, JMJD2A Tudor 14µM
N#Cc1ccc(CN2CC3(CCN(C(=O)c4csnn4)CC3)C2)cc1	none (no result: GLS inhibitor, BAZ2B inh, HP1b chromo inh, JMJD2A Tudor)
O=C(CC(c1ccccc1)c1ccccc1)Nc1ccc(Cl)cn1	none
COc1c(C)cccc1C(=O)Nc1ccc(OCC(=O)N2CCOCC2)cc1C	BAZ2B inh 56.2µM
COCCCN1C(=O)C(=O)/C(=C(/O)c2ccc(OCC(C)C)cc2C)C1c1cccnc1 (stereo not given)	G9a inh inconclusive, JMJD2A Tudor 79µM
Cc1ccccc1Cn1c(=O)n(CCCCC(=O)NCc2ccccc2Cl)c(=O)c2ccccc21	none
CCOC(=O)Cc1csc(NC(=O)Cc2cccs2)n1	BAZ2B inh 50µM, JMJD2A Tudor 45µM (no result: GLS inhibitor)
C=CCNC(=S)NNC(=O)COc1ccc2cc(Br)ccc2c1	none
O=C(Nc1ccncc1)C1C(=O)c2ccccc2N(Cc2ccccc2)C1=O (stereo not given)	none (no result: GLS inhibitor, G9a inh, BAZ2B inh)
COc1ccccc1CN(C)CC(=O)Nc1ccc(Cl)cc1C(F)(F)F	G9a inh 8.9µM, BAZ2B inh 50µM, HP1b chromo inh inconclusive, JMJD2A Tudor 3.5µM
CC(=O)c1cccc(S(=O)(=O)NCCC(=O)Nc2ccc(S(N)(=O)=O)cc2)c1	G9a inh 50µM
Cc1cc(Cl)cc(C)c1OCCOCCNCc1ccccc1	BAZ2B inh inconclusive, JMJD2A Tudor 22µM (no result: G9a inh)
CCn1cc(S(=O)(=O)c2ccc(OC)cc2)c(=O)c2cc(F)c(N3CCC(C)CC3)cc21	none
Cn1c(-c2nonc2N)nc2ccccc21	G9a inh 39.8µM
O=c1[nH]c(CN2CCCC2)nc2sc3c(c12)CCC3	G9a inh 40µM, BAZ2B inh inconclusive, JMJD2A Tudor inconclusive
O=C(O)c1ccc(COc2ccccc2/C=C2\NC(=O)N(Cc3ccc(F)cc3)C2=O)cc1	G9a inh inconclusive
CN(C)CCNc1nc2sc3c(c2c(=O)n1-c1ccccc1)CCCCC3	none
COc1ccc(Cl)cc1NC(=O)CSc1nnc(Cc2cccn2C)n1-c1ccc(F)cc1	G9a inh 45µM, BAZ2B inh inconclusive, JMJD2A Tudor inconclusive
CC(C)NCCCOc1ccc(Cl)cc1Br	BAZ2B inh inconclusive, HP1b chromo inh inconclusive, JMJD2A Tudor 32µM (no result: G9a inh)
COc1ccc(CNCC(=O)Nc2sccc2C#N)cc1	G9a inh 28µM, BAZ2B inh 50µM
N#Cc1ccc(C(=O)Nc2ccccc2-c2nc3ccccc3s2)c(F)c1	none
CCCCOc1ccc(C2C(C(=O)c3cccs3)=C(O)C(=O)N2CCN2CCOCC2)cc1 (stereo not given)	none (no result: G9a inh)
N#Cc1cc(S(=O)(=O)c2ccc(Cl)cc2)c(N)[nH]c1=O	G9a inh 50µM
O=C1NN(c2ccccc2)C(=O)C1=Cc1ccccc1O	none (no result: G9a inh, BAZ2B inh, HP1b chromo inh, JMJD2A Tudor)
Cc1ccc(C(=O)N/N=C/c2cccc(OC(=O)/C=C/c3ccco3)c2)cn1	G9a inh 45µM, BAZ2B inh 50µM, HP1b chromo inh inconclusive
COc1ccc(CN2CCc3ccc(NC(=O)CCc4ccccc4OC)cc3C2)c(O)c1	G9a inh inconclusive
